# Measurements as given in the supplement of paper PMC9446081.
# Out of some 39,000 compounds screened, about 220 (0.56%) showed activity. Many of the other results were omitted from the sample, so actives are more common in it than they were. A number with no mark means an inactive call.
# Test system: Escherichia coli K-12 BW25113
# Assay: relative growth (OD600 normalised to plate interquartile mean) (fraction); higher = less growth inhibition, active = 0.2 or less
# Conditions: 50 µM; LB; incubation time: overnight (16-24 h)
# 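Note: Wild-type cells incubated without shaking, value is the mean of two biological replicates.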
row,SMILES,relative growth
1,CN(C)CCC=C1c2ccccc2CCc2ccccc21.Cl,0.976
2,O=C(Nc1cc(Cl)cc(Cl)c1O)c1c(O)c(Cl)cc(Cl)c1Cl,0.565
3,NCC1OC(OC2C(CO)OC(OC3C(O)C(N)CC(N)C3OC3OC(CO)C(O)C(O)C3N)C2O)C(N)C(O)C1O.O=S(=O)(O)O (centres undefined),0.915
4,CO[C@H]1C[C@@H]2CC[C@@H](C)[C@@](O)(O2)C(=O)C(=O)N2CCCC[C@H]2C(=O)O[C@H]([C@H](C)C[C@@H]2CC[C@@H](OP(C)(C)=O)[C@H](OC)C2)CC(=O)[C@H](C)/C=C(\C)[C@@H](O)[C@@H](OC)C(=O)[C@H](C)C[C@H](C)/C=C/C=C\C=C\1C,0.837
5,CCC1OC(=O)C(C)C(OC2CC(C)(OC)C(O)C(C)O2)C(C)C(OC2OC(C)CC(N(C)C)C2O)C(C)(OC)CC(C)C(=O)C(C)C(O)C1(C)O (centres undefined),0.536
6,C[C@@H]1CN([C@H](C)CO)C(=O)Cc2cc(NC(=O)CCCCCC(=O)Nc3ccccc3N)ccc2O[C@H]1CN(C)C(=O)Nc1cccc2ccccc12,0.963
7,NCC1OC(OC2C(N)CC(N)C(OC3OC(CO)C(O)C(N)C3O)C2O)C(N)C(O)C1O.O=S(=O)(O)O (centres undefined),0.0483 (active)
8,CO[C@@]12[C@H](COC(N)=O)C3=C(C(=O)C(C)=C(N)C3=O)N1C[C@@H]1N[C@@H]12,1.01
9,Cc1cn([C@H]2C[C@H](O)[C@@H](CO)O2)c(=O)[nH]c1=O,1.03
10,C=CCC[C@@H](Cc1ccc(F)cc1)C(=O)OC[C@@H](Cc1c[nH]c2ccccc12)NC(=O)[C@@H](CC=C)CC(=O)N(CCO)Cc1ccccc1,1.1
11,Cc1noc(C)c1NC(=O)Nc1ccc2c(c1)C(=O)N([C@H](C)CO)C[C@@H](C)[C@@H](CN(C)C(=O)NC1CCCCC1)OCCCC[C@H](C)O2,1.02
12,CN1CCN(C(=O)C[C@H]2CC[C@@H]3[C@H](COC[C@H](O)CN3CC3CCCC3)O2)CC1,1
13,Cc1noc(C)c1NC(=O)N(C)C[C@@H]1OCCCC[C@@H](C)Oc2ccc(NC(=O)Cc3ccccc3)cc2C(=O)N([C@@H](C)CO)C[C@H]1C,0.958
14,CC[C@H]1OC(=O)C[C@@H](O)[C@H](C)[C@@H](O[C@@H]2O[C@H](C)C[C@H](N(C)C)[C@H]2O)[C@@H](CC=O)C[C@@H](C)C(=O)/C=C/[C@]2(C)O[C@H]2[C@@H]1C,0.149 (active)
15,Fc1cccc2c(Cl)ccnc12,0.976
16,CCC(C)C1NC(=O)C(CCNCS(=O)(=O)[O-])NC(=O)C(NC(=O)C(CCNCS(=O)(=O)[O-])NC(=O)C(NC(=O)C(CCNCS(=O)(=O)[O-])NC(=O)CCCCC(C)C)C(C)O)CCNC(=O)C(C(C)O)NC(=O)C(CCNCS(=O)(=O)[O-])NC(=O)C(CCNCS(=O)(=O)[O-])NC(=O)C(C(C)CC)NC1=O.[Na+].[Na+].[Na+].[Na+].[Na+] (centres undefined),0.0529 (active)
17,C/C=C/C1=C(C(=O)O)N2C(=O)[C@@H](NC(=O)[C@H](N)c3ccc(O)cc3)[C@H]2SC1,0.876
18,CC(=O)N1C[C@@H]2C(=O)N(C)C3(CCN(S(=O)(=O)Cc4ccccc4)CC3)[C@H]2C1,0.958
19,COc1ccc(S(=O)(=O)Nc2ccc3c(c2)C(=O)N([C@@H](C)CO)C[C@H](C)[C@H](CN(C)S(=O)(=O)c2ccc(C)cc2)O3)cc1,1.01
20,CC1c2cccc(O)c2C(=O)C2=C(O)C3(O)C(=O)C(C(N)=O)=C(O)C(N(C)C)C3C(O)C21.Cl (centres undefined),0.0595 (active)

row,SMILES,relative growth
1,COc1ccc(S(=O)(=O)Nc2cccc3c2O[C@@H](CN(C)S(=O)(=O)c2ccc(OC)cc2)[C@H](C)CN([C@@H](C)CO)C3=O)cc1,1.01
2,O=C(C[C@@H]1C=C[C@H](NC(=O)c2cnccn2)[C@H](CO)O1)NCc1ccccc1F,1.03
3,NC[C@H]1O[C@H](O[C@H]2[C@H](O[C@@H]3O[C@H](CO)[C@@H](O)[C@H]3O)[C@@H](O)[C@H](N)C[C@@H]2N)[C@H](N)[C@@H](O)[C@@H]1O,0.515
4,CN1CCN(C(=O)C[C@@H]2CC[C@H]3[C@@H](COC[C@@H](O)CN3Cc3ccc4c(c3)OCO4)O2)CC1,0.988
5,Nc1ncn([C@@H]2O[C@H](CO)[C@@H](O)[C@H]2O)c(=O)n1,0.458
6,C[C@@H]1CCCCO[C@H](CN(C)S(=O)(=O)c2cn(C)cn2)[C@H](C)CN([C@H](C)CO)C(=O)c2cc(NS(C)(=O)=O)ccc2O1,1.02
7,C[C@H](CO)N1C[C@H](C)[C@@H](CN(C)C)Oc2ccc(NS(C)(=O)=O)cc2CC1=O,0.983
8,C[C@@H]1CCCCO[C@@H](CN(C)C(=O)Nc2ccc3c(c2)OCO3)[C@@H](C)CN([C@H](C)CO)C(=O)c2cc(NC(=O)c3ccccc3)ccc2O1,1.01
9,COc1ccc(Cc2nn[nH]n2)cc1,1
10,CN1CCC[C@H]1CO,0.919
11,CN1CCN(c2c(F)cc3c(=O)c(C(=O)O)cn4c3c2SCC4)CC1,0.0436 (active)
12,CC(C)[C@@H](CC[C@@H](C)[C@H]1CC[C@H]2[C@@H]3[C@H](O)C[C@H]4C[C@@H](NCCCNCCCCNCCCN)CC[C@]4(C)[C@H]3CC[C@]12C)OS(=O)(=O)O,0.152 (active)
13,C[C@H](NC(=O)C[C@H]1C=C[C@H](NC(=O)CN2CCOCC2)[C@@H](CO)O1)c1ccccc1,0.983
14,C[C@H]1CCCCO[C@H](CN(C)Cc2ccccc2)[C@@H](C)CN([C@@H](C)CO)C(=O)c2cc(NC(=O)Nc3cccc4ccccc34)ccc2O1,0.996
15,CC(=O)N[C@H]1CC[C@@H](CCNC(=O)C2CC2)O[C@H]1CO,0.943
16,C[C@H](CO)N1C[C@H](C)[C@@H](CN(C)C(=O)NC2CCCCC2)Oc2ccc(NC(=O)Nc3cccc4ccccc34)cc2C1=O,1.04
17,CN[C@@H]1[C@H](O[C@H]2[C@H](O[C@@H]3[C@@H](O)[C@H](O)[C@@H](NC(=N)N)[C@H](O)[C@H]3NC(=N)N)O[C@@H](C)[C@]2(O)CO)O[C@@H](CO)[C@H](O)[C@H]1O.CN[C@@H]1[C@H](O[C@H]2[C@H](O[C@@H]3[C@@H](O)[C@H](O)[C@@H](NC(=N)N)[C@H](O)[C@H]3NC(=N)N)O[C@@H](C)[C@]2(O)CO)O[C@@H](CO)[C@H](O)[C@H]1O,0.11 (active)
18,CN1C(=O)c2cc(NC(=O)c3cccs3)ccc2OC[C@H]2O[C@H](CC(=O)NCC(F)(F)F)CC[C@H]21,1
19,CC1(C)SC2C(NC(=O)C(N)c3ccc(O)cc3)C(=O)N2C1C(=O)O (centres undefined),1.1
